Assay results from PubChem BioAssay AID1159580 (chemical genetic matrix, 2015).
The whole screen tested about 5,500 compounds, of which about 2,000 (36%) were called active. Roughly 18% stayed inconclusive and do not appear here. No stated cut-off is given here; in the data, active means normalized growth mostly below about 0.91 (no sharp cut-off); inconclusive means no clear call, values can overlap the other calls; inactive means mostly above about 0.92. Some of the results follow.

Test: chemical genetic growth profiling, strain panel (AID 1159580);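 further: tested at 20 µM; growth read once vehicle control cultures reached saturation at 30 °C; 1 = growth at the plate median or of vehicle wells; lower values mean less growth of the strain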
Conditions: growth OD

Measured: normalized growth

CC1(C)OC(=O)NC1=O
inactive: S. cerevisiae deletion strains, locus YJR075W, strain HOC1, active compounds read low 0.981 | S. cerevisiae deletion strains, locus YKL009W, strain mrt4, active compounds read low 0.966 | S. cerevisiae deletion strains, locus YKL068W, active compounds read low 0.988 | S. cerevisiae deletion strains, locus YKL085W, strain MDH1 (second series), active compounds read low 1.06 | S. cerevisiae deletion strains, locus YKL085W, strain MDH1, active compounds read low 1.06 | S. cerevisiae deletion strains, locus YKL160W, strain elf1, active compounds read low 1.01 | S. cerevisiae deletion strains, locus YKR001C, strain vps1, active compounds read low 1.01 | S. cerevisiae deletion strains, locus YKR026C, strain gcn3, active compounds read low 0.994 | S. cerevisiae deletion strains, locus YKR091W, strain srl3, active compounds read low 1.01 | S. cerevisiae deletion strains, locus YLL001W, strain dnm1, active compounds read low 1.02 | S. cerevisiae deletion strains, locus YLL026W, active compounds read low 1.01 | S. cerevisiae deletion strains, locus YLL041C, strain sdh2, active compounds read low 1.01 | S. cerevisiae deletion strains, locus YLR027C, strain aat2, active compounds read low 1.01 | S. cerevisiae deletion strains, locus YLR039C, strain RIC1, active compounds read low 1.02 | S. cerevisiae deletion strains, locus YLR058C, strain SHM2, active compounds read low 0.983 | S. cerevisiae deletion strains, locus YLR102C, strain apc9, active compounds read low 0.981 | S. cerevisiae deletion strains, locus YLR113W, strain HOG1, active compounds read low 1.02 | S. cerevisiae deletion strains, locus YLR221C, strain rsa3, active compounds read low 0.991 | S. cerevisiae deletion strains, locus YLR258W, strain gsy2, active compounds read low 1 | S. cerevisiae deletion strains, locus YLR262C, strain YPT6 (second series), active compounds read low 1.03 | S. cerevisiae deletion strains, locus YLR262C, strain YPT6, active compounds read low 0.97 | S. cerevisiae deletion strains, locus YLR268W, strain sec22, active compounds read low 0.989 | S. cerevisiae deletion strains, locus YLR320W, strain mms22, active compounds read low 0.975 | S. cerevisiae deletion strains, locus YLR330W, strain CHS5, active compounds read low 0.996 | S. cerevisiae deletion strains, locus YLR342W, strain FKS1 (second series), active compounds read low 1.04 | S. cerevisiae deletion strains, locus YLR342W, strain FKS1, active compounds read low 1.02 | S. cerevisiae deletion strains, locus YLR357W, strain rsc2, active compounds read low 1.03 | S. cerevisiae deletion strains, locus YLR370C, strain arc18, active compounds read low 1.02 | S. cerevisiae deletion strains, locus YLR371W, strain rom2, active compounds read low 0.98 | S. cerevisiae deletion strains, locus YLR384C, strain iki3, active compounds read low 1.01 | S. cerevisiae deletion strains, locus YLR418C, strain cdc73, active compounds read low 0.958 | S. cerevisiae deletion strains, locus YML016C, strain PPZ1, active compounds read low 0.997 | S. cerevisiae deletion strains, locus YML032C, strain rad52, active compounds read low 0.98 | S. cerevisiae deletion strains, locus YML120C, strain ndi1, active compounds read low 1.02 | S. cerevisiae deletion strains, locus YML124C, strain tub3, active compounds read low 0.983 | S. cerevisiae deletion strains, locus YMR058W, strain fet3, active compounds read low 1.03 | S. cerevisiae deletion strains, locus YMR078C, strain ctf18, active compounds read low 0.971 | S. cerevisiae deletion strains, locus YMR125W, strain sto1, active compounds read low 1.05 | S. cerevisiae deletion strains, locus YMR129W, active compounds read low 1.01 | S. cerevisiae deletion strains, locus YMR205C, strain PFK2, active compounds read low 1.02 | S. cerevisiae deletion strains, locus YMR223W, strain ubp8, active compounds read low 0.964 | S. cerevisiae deletion strains, locus YMR231W, strain pep5, active compounds read low 1.01 | S. cerevisiae deletion strains, locus YMR263W, strain SAP30, active compounds read low 0.981 | S. cerevisiae deletion strains, locus YMR307W, strain GAS1, active compounds read low 1.05 | S. cerevisiae deletion strains, locus YNL067W, strain RPL9B, active compounds read low 0.972 | S. cerevisiae deletion strains, locus YNL071W, strain lat1, active compounds read low 1 | S. cerevisiae deletion strains, locus YNL153C, strain GIM3, active compounds read low 0.989 | S. cerevisiae deletion strains, locus YNL183C, strain NPR1, active compounds read low 0.975 | S. cerevisiae deletion strains, locus YNL209W, strain ssb2, active compounds read low 0.996 | S. cerevisiae deletion strains, locus YNL233W, strain BNI4, active compounds read low 0.983 | S. cerevisiae deletion strains, locus YNL248C, strain rpa49, active compounds read low 1.07 | S. cerevisiae deletion strains, locus YNL250W, strain rad50, active compounds read low 0.967 | S. cerevisiae deletion strains, locus YNL271C, strain bni1, active compounds read low 0.966 | S. cerevisiae deletion strains, locus YNL298W, strain CLA4, active compounds read low 0.971 | S. cerevisiae deletion strains, locus YNL307C, strain MCK1, active compounds read low 0.983 | S. cerevisiae deletion strains, locus YNL322C, strain KRE1 (second series), active compounds read low 1.01 | S. cerevisiae deletion strains, locus YNL322C, strain KRE1, active compounds read low 1.01 | S. cerevisiae deletion strains, locus YNR049C, strain mso1, active compounds read low 1.01 | S. cerevisiae deletion strains, locus YNR052C, strain pop2, active compounds read low 0.971 | S. cerevisiae deletion strains, locus YOL006C, strain TOP1, active compounds read low 0.926 | S. cerevisiae deletion strains, locus YOL012C, strain htz1 0.866 | S. cerevisiae deletion strains, locus YOL147C, strain pex11, active compounds read low 0.973 | S. cerevisiae deletion strains, locus YOR001W, strain rrp6, active compounds read low 1.02 | S. cerevisiae deletion strains, locus YOR061W, strain CKA2, active compounds read low 0.994 | S. cerevisiae deletion strains, locus YOR069W, strain VPS5, active compounds read low 0.991 | S. cerevisiae deletion strains, locus YOR070C, strain gyp1, active compounds read low 0.999 | S. cerevisiae deletion strains, locus YOR080W, strain dia2, active compounds read low 1.02 | S. cerevisiae deletion strains, locus YOR083W, strain WHI5, active compounds read low 0.987 | S. cerevisiae deletion strains, locus YOR106W, strain vam3, active compounds read low 1.03 | S. cerevisiae deletion strains, locus YOR136W, strain idh2, active compounds read low 0.974 | S. cerevisiae deletion strains, locus YOR144C, strain elg1, active compounds read low 0.976 | S. cerevisiae deletion strains, locus YOR184W, strain ser1, active compounds read low 0.966 | S. cerevisiae deletion strains, locus YOR231W, strain MKK1, active compounds read low 1.04 | S. cerevisiae deletion strains, locus YOR265W, strain rbl2, active compounds read low 1.01 | S. cerevisiae deletion strains, locus YOR270C, strain vph1, active compounds read low 1.07 | S. cerevisiae deletion strains, locus YOR290C, strain snf2, active compounds read low 1.02 | S. cerevisiae deletion strains, locus YOR316C, strain cot1, active compounds read low 0.98 | S. cerevisiae deletion strains, locus YPL051W, strain arl3, active compounds read low 1.01 | S. cerevisiae deletion strains, locus YPL078C, strain atp4, active compounds read low 1.01 | S. cerevisiae deletion strains, locus YPL106C, strain sse1, active compounds read low 0.997 | S. cerevisiae deletion strains, locus YPL240C, strain hsp82, active compounds read low 0.996 | S. cerevisiae deletion strains, locus YPL256C, strain CLN2, active compounds read low 1.08 | S. cerevisiae deletion strains, locus YPR119W, strain clb2, active compounds read low 0.977 | S. cerevisiae deletion strains, locus YPR141C, strain kar3, active compounds read low 0.958 | S. cerevisiae deletion strains, locus YPR163C, strain tif3, active compounds read low 0.982 | S. cerevisiae deletion strains, locus YPR167C, strain met16, active compounds read low 0.972 | S. cerevisiae deletion strains, strain wtn01, active compounds read low 0.982 | S. cerevisiae strains, strain wild type, active compounds read low 0.998
